Compounds without any hit were thinned out: in the full panel of roughly 83,000, 20% have a hit.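 Activity criterion: percent growth below 10, measured after cells in 96-well plates were exposed to a single compound concentration for 48 hours.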 A number with no mark means an inactive call. Calls of active or inactive are those of the source.
What was measured:
Test in all cases: NCI-60 one-dose screen, 48 h (100 = growth as untreated, 0 = no growth, -100 = all killed)
Details in all cases: 10 µM unless noted
MOLT-4 leukemia = tested on: MOLT-4 leukemia
RPMI-8226 leukemia = tested on: RPMI-8226 leukemia
OVCAR-8 ovarian = tested on: OVCAR-8 ovarian
OVCAR-5 ovarian = tested on: OVCAR-5 ovarian
OVCAR-4 ovarian = tested on: OVCAR-4 ovarian
SK-OV-3 ovarian = tested on: SK-OV-3 ovarian
IGROV1 ovarian = tested on: IGROV1 ovarian
OVCAR-3 ovarian = tested on: OVCAR-3 ovarian
HS 578T breast = tested on: HS 578T breast
NCI/ADR-RES ovarian = tested on: NCI/ADR-RES ovarian
T-47D breast = tested on: T-47D breast
BT-549 breast = tested on: BT-549 breast
MDA-MB-435 melanoma = tested on: MDA-MB-435 melanoma
SW-620 colon = tested on: SW-620 colon
HCT-116 colon = tested on: HCT-116 colon
HCC-2998 colon = tested on: HCC-2998 colon
KM12 colon = tested on: KM12 colon
MCF7 breast = tested on: MCF7 breast

SMILES | growth (MOLT-4 leukemia) | growth (RPMI-8226 leukemia) | growth (OVCAR-8 ovarian) [%] | growth (OVCAR-5 ovarian) [%] | growth (OVCAR-4 ovarian) [%] | growth (SK-OV-3 ovarian) | growth (IGROV1 ovarian) [%] | growth (OVCAR-3 ovarian) | growth (HS 578T breast) [%] | growth (NCI/ADR-RES ovarian) | growth (T-47D breast) | growth (BT-549 breast) | growth (MDA-MB-435 melanoma) | growth (SW-620 colon) | growth (HCT-116 colon) | growth (HCC-2998 colon) | growth (KM12 colon) | growth (MCF7 breast) [%]
COc1ccc(/C=C\c2cc(OC)c(OC)c(OC)c2)cc1NC(=O)/C=C/c1cc(OC)c(OC)c(OC)c1 | 47.7% | 63.8% | 68.8 | 77.6 | 66.1 | 3.82% (active) | 62.4 | 47.7% | 51.8 | 8.42% (active) | 30% | 44% | -53.2% (active) | 47.6% | 44.6% | 91.2% | 28.6% | –
COC(=O)[C@]12CCC(C)(C)C[C@H]1[C@H]1C(=O)C[C@@H]3[C@@]4(C)C[C@@]5(CC(C)(C)[C@@H]4CC[C@@]3(C)[C@]1(C)CC2)OO[C@@](C)(C(F)(F)F)O5 | 93.6% | 90.3% | 97.6 | 94.1 | 81.1 | 103% | 97.8 | 106% | 99.7 | 98.6% | 81.4% | 111% | 98.7% | 103% | 88.7% | 106% | 99.9% | –
COc1cc(/C=C\c2cc(OC)c(OC)c(OC)c2)cc(NS(=O)(=O)c2cccc(Cl)c2)c1OC | 9.29% (active) | 18.1% | 18.2 | 19.5 | 37.4 | 16.9% | 26.3 | -36.3% (active) | 45.4 | 7.73% (active) | 93.1% | 24.1% | -20.2% (active) | 25.4% | 2.62% (active) | 13.9% | 5.83% (active) | –
CC(=O)OCC1O[C@@H]([S-])C(OC(C)=O)[C@H](OC(C)=O)[C@@H]1OC(C)=O.[Au+].c1ccc(CN2[CH-]N(Cc3ccccc3)C(c3ccccc3)=C2c2ccccc2)cc1 | 11.2% | -2.4% (active) | 53.2 | 93 | 60.2 | 56.9% | 14.3 | -18.5% (active) | 43.5 | 98.7% | -37.1% (active) | -30.2% (active) | 48.4% | 8.97% (active) | 18.8% | -57.4% (active) | 59.6% | –
O=C(Nc1ccc(O)cc1)C(Cl)(Cl)Cl | 104% | 112% | 97.1 | 102 | 105 | 98.2% | 100 | 124% | 112 | 99.4% | 89.5% | 91.2% | 103% | 110% | 103% | – | 103% | 99.1
CC(=O)O[C@H](C[C@H](C(C)C)N(C)C(=O)[C@@H](NC(=O)[C@H]1CCCN1C)C(C)C)c1nc(C(=O)N[C@@H](Cc2ccccc2)C[C@H](C)C(=O)O)c(C)s1 | 18.9% | 19.8% | 17.9 | 36.1 | 48.2 | 6.85% (active) | 30.2 | -22.9% (active) | 23.8 | 5.87% (active) | 50.6% | -22.7% (active) | -5.47% (active) | 25.1% | – | 21.9% | 8.49% (active) | –
N/C(=N/N=C/c1ccncc1)N[N+](=O)[O-] | 84.2% | 106% | 103 | 94.2 | 103 | 111% | 108 | 113% | 106 | 104% | – | 89.6% | 105% | 106% | 102% | 109% | 100% | 99.1
CC(C)=CC1C(C(=O)OCc2cccc(Oc3ccccc3)c2)C1(C)C (stereo unspecified) | 83.3% | 91.7% | 100 | 101 | 97.3 | 102% | 93.1 | 102% | 101 | 95% | – | 100% | 91.9% | 94.8% | 84.8% | 94.5% | 97.3% | –
Cc1cc(N(CCCl)CCCl)ccc1C=Nc1ccc(-c2csc(Cc3ccccc3)n2)cc1 | 27.2% | 58.5% | 65 | 54.4 | 64 | 56% | 61.7 | 75.2% | 106 | 61.6% | 45.3% | – | 78.3% | 83.2% | 77% | 71.7% | 89.8% | 44.5
